Screening data: PubChem BioAssay, several laboratories
Shown are actives, neighbours in structure and some others; about 2.9% of the full set was active somewhere.
PG9 Ab binder: binders of HIV-1 gp120 antibody PG9, primary screen, biochemical, TR-FRET; HIV-1 gp120 / PG9 antibody interaction; TR-FRET gp120-PG9 antibody binding; inhibition, % at 6.7 µM; 360,000 tested, 0.43% active; AID 624416, 2012; in the data active = inhibition above about 8.5%
RAM network inh: inhibitors of the yeast RAM network, primary screen, dse1pr::URA3 reporter, 5-FOA selection. S. cerevisiae dse1pr::URA3 reporter, 5-FOA growth OD615, 2 d; analog-sensitive cbk1-as2 kinase mutant strain. 190,000 tested, 1.8% active. inhibition, % at 50 µM;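 active = inhibition above a set limit, 3 SD over mean compound inhibition, cut at about 8.4% in these data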;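 also: 0% = DMSO-only wells with no growth and 100% = 10 µM 1-NA-PP1 full growth; inhibition rescues growth on 5-FOA so higher OD means more RAM inhibition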
NR1D1 modulator: modulators of Rev-erb alpha DNA binding, primary screen, biochemical, FITC-DNA, fluorescence polarization, uHTS; Rev-erbα–FITC-DNA binding, 90 min; activity, % at 10 µM; 370,000 tested, 0.79% active; AID 1259318, 2017;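 active = activity above about 14%, limit read from the data; passing the limit was not always enough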;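 also: 0% = DMSO wells with 35 nM protein and 100% = DMSO wells with 750 nM protein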
EP2 modulator: EP2 receptor modulators, cAMP readout, primary screen, cell-based, HTRF cAMP, PGE2 stimulation | 260,000 tested, 0.83% active | AID 940, 2007 | EP2-expressing cells, cAMP HTRF FRET, PGE2 co-stimulation | induction, % at 25 µM;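 active = compounds whose cAMP rise, as percent of the full-agonist control response, exceeds 60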;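 also: rat C6 glioma line stably carrying human EP2 under a CMV promoter; the protocol text gives 20 µM as final concentration; 100% = response of wells given 1 µM PGE2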
Target sequence (P43116 whole entry, looked up): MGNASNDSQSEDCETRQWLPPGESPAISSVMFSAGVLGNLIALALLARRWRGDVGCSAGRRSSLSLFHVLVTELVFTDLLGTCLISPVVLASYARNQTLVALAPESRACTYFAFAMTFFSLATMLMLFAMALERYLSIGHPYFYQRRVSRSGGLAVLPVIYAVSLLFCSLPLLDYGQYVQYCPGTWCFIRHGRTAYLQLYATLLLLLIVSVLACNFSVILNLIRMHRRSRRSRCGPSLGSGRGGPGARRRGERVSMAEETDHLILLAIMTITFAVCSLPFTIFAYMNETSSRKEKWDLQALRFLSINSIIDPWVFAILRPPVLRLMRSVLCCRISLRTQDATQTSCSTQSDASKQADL
PGE2 EP2 inh: human EP2 receptor antagonists, primary screen, TR-FRET cAMP, C6 glioma cells; C6 glioma cells expressing human EP2; cells stimulated with saturating PGE2; inhibition, % at 25 µM; 260,000 tested, 0.52% active; Prostaglandin E2 receptor EP2 subtype (Homo sapiens), P43116;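 active = percent inhibition above 40 after rounding to a whole number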;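 also: rat C6 glioma host cells with rolipram phosphodiesterase inhibitor present; the protocol text gives 20 µM as final concentration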
SKN-1 block: suppressors of acrylamide-induced Pgst-4::GFP reporter in worms, primary screen, SKN-1 inhibitor project, whole organism, uHTS, GFP/RFP fluorescence ratio, strain VP596; C. elegans VP596 Pgst-4::GFP/RFP ratio, 24 h; AID 624304, 2012; inhibition, % at 21.8 µM; 360,000 tested, 0.49% active;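 active = interference check ratio from 0.5 to 1.5 plus GFP to RFP signal ratio inhibition reaching or exceeding a fixed threshold, cut at about 30% in these data, passing the limit was not always enough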
EP2 cAMP induct: cAMP induction in EP2, EP4, beta2-AR and parental cells, confirmation, counter-screen for EP2 modulator project, cell-based, five parallel assays, C6 glioma, HEK293; AID 1080, 2008; cAMP HTRF induction; plus low (about EC15) PGE2 agonist; 1,300 tested, 47% active; calls only at 20 µM (by protocol); shares compounds with EP2 modulator;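 active = cAMP induction above 50% in the main assay while under 30% in all four parallel counter assays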;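 also: rat C6 glioma cells stably expressing human EP2 receptor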
An asterisk follows results filed as active.

`N#Cc1c(/N=C/c2ccccc2)oc(-c2ccccc2)c1-c1ccccc1` gave PG9 Ab binder -0.4, RAM network inh 1.0, NR1D1 modulator 1.9, EP2 modulator 33.9, PGE2 EP2 inh 7.9 and SKN-1 block 2.7.
`Cc1ccc(C)c(NC(=S)N(Cc2ccco2)C(C)c2cccs2)c1` (stereo not drawn) gave PG9 Ab binder -2.4, RAM network inh 5.8, NR1D1 modulator -0.9, EP2 modulator 68.0*, PGE2 EP2 inh 4.7, SKN-1 block -1.3 and EP2 cAMP induct inactive.
Cc1cc[n+](CC[n+]2ccc(C)cc2)cc1 was read as PG9 Ab binder 0.9, NR1D1 modulator -2.2 and SKN-1 block 2.1.
For CC1CCCN(CC(O)c2ccc3c(c2)CC(C)N3C(=O)C2CC2)C1 (stereo not drawn) the results were EP2 modulator -25.4 and PGE2 EP2 inh 4.0.
Screening O=C(Cn1nc(C(c2ccccc2)c2ccccc2)oc1=O)N1CCOCC1 returned EP2 modulator 5.3.
Cc1cccc(-n2c(CCn3nc(C)c([N+](=O)[O-])c3C)n[nH]c2=S)c1 was read as PG9 Ab binder 1.0, RAM network inh -0.1, NR1D1 modulator 6.8, EP2 modulator 61.5*, PGE2 EP2 inh 11.3, SKN-1 block 8.5 and EP2 cAMP induct inactive.
O=C(Nc1ccccc1-c1ccccc1)c1ccc(Br)o1 was read as PG9 Ab binder 0.7, RAM network inh 5.6, NR1D1 modulator 5.7, EP2 modulator 57.4, PGE2 EP2 inh 7.8, SKN-1 block 1.1 and EP2 cAMP induct inactive.
COc1ccc(CCNC(=O)CSc2nnc3c4c5c(sc4nc(C)n23)CCCC5)cc1OC was read as EP2 modulator 40.7 and PGE2 EP2 inh 5.7.
COc1cc(-c2n[nH]c(=S)n2C(C)c2ccccc2)cc(OC)c1OC (stereo not drawn) was read as PG9 Ab binder 0.7, NR1D1 modulator 0.0 and SKN-1 block 13.0.
COc1ccc(CCn2nnnc2C(c2ccccc2)N2CCN(C3CCCC3)CC2)cc1OC (stereo not drawn) was read as EP2 modulator -18.7 and PGE2 EP2 inh 11.5.
`CCCn1c(Nc2nc3ccccc3n2C)nc2ccccc21` gave PG9 Ab binder 1.4, RAM network inh -0.3, NR1D1 modulator 8.2, EP2 modulator 70.5*, PGE2 EP2 inh 7.8, SKN-1 block 29.1 and EP2 cAMP induct inactive.
`O=C(Nc1ccccc1Oc1ccccc1)c1ccc(Br)o1` gave PG9 Ab binder -0.5, RAM network inh 1.4, NR1D1 modulator -1.1, EP2 modulator 63.8*, PGE2 EP2 inh 19.8, SKN-1 block -16.4 and EP2 cAMP induct active.
`COc1ccc(NC(=S)N(Cc2cc3cc(C)cc(C)c3[nH]c2=O)C2CCCC2)cc1` gave EP2 modulator -19.6 and PGE2 EP2 inh 10.5.
`CCOc1ccc2ccc(OCC)c(C3C(C#N)=C(N)OC4=C3C(=O)CC(C)(C)C4)c2c1` (stereo not drawn) gave EP2 modulator 30.9 and PGE2 EP2 inh 18.0.
O=C(Nc1ccccc1Oc1ccccc1)c1cnccn1 was read as PG9 Ab binder -2.7, RAM network inh 6.8, NR1D1 modulator 3.2, EP2 modulator 70.8*, PGE2 EP2 inh 3.8, SKN-1 block 4.0 and EP2 cAMP induct active.
`Cc1ccc(CSc2nc3ccccc3cc2C=O)cc1` gave PG9 Ab binder -2.9, RAM network inh 10.4*, NR1D1 modulator -2.6, EP2 modulator 70.7*, PGE2 EP2 inh 10.1, SKN-1 block 41.7* and EP2 cAMP induct inactive.
Screening COC(=O)c1ccc(-n2nnnc2SCC(=O)Nc2ccccc2C(=O)OC)cc1 returned PG9 Ab binder -2.0, RAM network inh 0.2, NR1D1 modulator -0.3, EP2 modulator -52.1 and SKN-1 block -7.2.
For CCCn1c2ccccc2n2c(C(=O)c3cccs3)c(C)nc12 the results were EP2 modulator 2.0 and PGE2 EP2 inh 7.5.
`CCCCn1c(-c2csc(CCC)c2)n[nH]c1=S` gave PG9 Ab binder 1.6, RAM network inh -1.4, NR1D1 modulator 2.1, EP2 modulator 58.5, PGE2 EP2 inh 14.9, SKN-1 block 11.5 and EP2 cAMP induct inactive.
Screening Cn1nc(C(F)(F)F)c(/C=N/OC(=O)c2ccc(Cl)cc2)c1Cl returned PG9 Ab binder -0.8, RAM network inh 4.9, NR1D1 modulator -1.0, EP2 modulator 20.4, PGE2 EP2 inh 2.5 and SKN-1 block 6.3.
For CCCc1cc(-c2n[nH]c(=S)n2C(C)c2ccccc2)cs1 (stereo not drawn) the results were PG9 Ab binder -0.4, RAM network inh 2.5, NR1D1 modulator -1.4, EP2 modulator 68.1*, PGE2 EP2 inh -0.8, SKN-1 block -0.5 and EP2 cAMP induct active.
Screening C#CCSc1nc(Cc2ccc(Cl)cc2)nc2ccccc12 returned PG9 Ab binder 0.3, RAM network inh 8.6*, NR1D1 modulator 4.3, EP2 modulator 66.9*, PGE2 EP2 inh 3.3, SKN-1 block -1.2 and EP2 cAMP induct active.
For CCc1nc2c(cnn2-c2ccc(Cl)cc2)c(=O)n1-c1ccc(OC)cc1 the results were PG9 Ab binder 0.4, RAM network inh 7.6, NR1D1 modulator 0.8, EP2 modulator 81.2*, PGE2 EP2 inh 16.7, SKN-1 block 15.0 and EP2 cAMP induct inactive.
CCOC(=O)c1ccccc1NC(=O)CSc1ccccc1 was read as PG9 Ab binder -0.1, RAM network inh 1.0, NR1D1 modulator 1.9, EP2 modulator 78.8*, PGE2 EP2 inh 15.6, SKN-1 block 29.5 and EP2 cAMP induct inactive.
